Bioassay records: PubChem, National Center for Advancing Translational Sciences (NCATS)
Most compounds without a hit are left out; they make up all but 1.7% or so of the library.
HEK293 tox = cytotoxicity counter-screen for GLP-1 receptor inverse agonists; HEK293 cAMP-luciferase reporter cells, luminescence, 24 h; Potency, µM (doses to about 38.3 µM), usual class: inhibitors; actives 0.13% (n = 410,000);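 note: loss of luciferase light is scored as toxicity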
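Quantitative HTS format, 1536 wells, 200 cells/uL seeded. Compounds: 23 nL, 24 h, 37 °C. Detection: luciferase reagent, luminescence at 12 min RT; decreased signal taken as cytotoxic.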
PTHR1 ag = PTHR1 (human) receptor agonism; Q03431; HEK293 GP2 PTHR1 cells, GloSensor cAMP luminescence, 1 h; Potency, µM (titrated, usually from 115 µM), most hits filed as activators; actives 0.075% (n = 410,000); note: nearly all actives have a fitted effect of over 55% in size
Target sequence (Q03431 whole entry, looked up): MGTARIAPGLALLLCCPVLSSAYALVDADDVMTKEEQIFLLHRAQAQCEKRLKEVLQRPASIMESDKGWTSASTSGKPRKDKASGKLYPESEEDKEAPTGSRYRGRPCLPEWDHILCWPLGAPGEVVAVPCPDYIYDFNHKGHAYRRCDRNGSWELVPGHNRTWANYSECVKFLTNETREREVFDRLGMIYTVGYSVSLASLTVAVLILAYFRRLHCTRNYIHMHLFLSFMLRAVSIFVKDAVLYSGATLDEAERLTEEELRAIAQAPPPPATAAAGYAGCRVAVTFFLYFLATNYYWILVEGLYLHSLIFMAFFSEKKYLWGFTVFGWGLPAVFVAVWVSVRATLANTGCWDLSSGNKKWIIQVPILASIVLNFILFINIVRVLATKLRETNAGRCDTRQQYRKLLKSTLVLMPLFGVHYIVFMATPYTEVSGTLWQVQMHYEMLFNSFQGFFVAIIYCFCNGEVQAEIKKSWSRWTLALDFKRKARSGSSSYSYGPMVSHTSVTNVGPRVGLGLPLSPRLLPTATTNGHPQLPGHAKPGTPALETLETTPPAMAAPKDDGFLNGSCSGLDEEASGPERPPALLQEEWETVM
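HEK-293-derived GP2 cells expressing PTHR1 and a GloSensor cAMP reporter, 3,000/well, plated overnight, given luciferin plus IBMX (each 0.5 mM as added) for 1 h at 37 °C, then compound for 1 h at 37 °C. Luminescence was read after 15 min at room temperature.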
GLP1R inv ag = inverse agonists of human GLP-1 receptor; P43220; HEK293 GLP-1R CRE-luciferase, luminescence, 24 h; GLP-1R form is constitutively active; Potency, µM (titrated, usually from 38.3 µM), hits mostly inhibitors; actives 1.6% (n = 410,000); AID 624417; note: nearly all actives have a fitted effect of over 55% in size
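Constitutively active GLP-1R drives a cAMP-responsive luciferase in stably transfected HEK293 cells; test compounds are added after overnight (12 h) attachment and left 24 hr, and signal loss in luminescence marks inhibition.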
GLP-1R agonist = GLP-1 receptor (human) agonism | actives 0.007% (n = 380,000) | Potency, µM (doses to about 45.6 µM), usual class: activators | HEK293 GLP-1R CRE-luciferase, luminescence, 4-6 h; cells express a hypersensitive GLP-1R form | AID 624172 | P43220
Large screens that a line does not name were inactive. Calls come from the whole dose curve; as a rule, active = well fitted curve in the direction sought with a large enough effect; inconclusive = small, poorly fitted or top-dose-only effect, or another doubt; inactive = no such curve, though single readings can be large; an effect the other way counts as inactive or inconclusive.

CCc1cc(C(=O)OC)c(NC(=O)CN2CCN(C(=O)c3ccco3)CC2)s1	none
CCOC(=O)CNC(=O)c1cc2c(=O)n3cccc(C)c3nc2n1C	PTHR1 ag inconclusive (no result: GLP-1R agonist)
Cc1cc(N2CCN(Cc3nc(-c4ccc(F)cc4)oc3C)CC2)cc(C)n1	GLP1R inv ag 4.47µM
CCOC(=O)c1cnn(-c2cccc(Cl)c2)c1C1CCN(C(=O)OC(C)(C)C)CC1	none
Cc1cc(=O)[nH]c(SCC(=O)N2CCN(c3ccccc3)CC2)n1	none (no result: GLP-1R agonist)
Cc1cc(C)c(Cn2cnc3ccccc32)c(C)c1	HEK293 tox inconclusive, GLP1R inv ag inconclusive
COc1cccc(CNC(=O)c2cccnc2Sc2ccccc2)c1	GLP-1R agonist inconclusive
C[C@H]1CN([C@@H](C)CO)C(=O)c2cccc(NC(=O)Nc3ccc(C(F)(F)F)cc3)c2O[C@H]1CN(C)C	GLP1R inv ag 10µM
O=[N+]([O-])c1ccc(/C=C/c2ccc3ccccc3n2)cc1	GLP1R inv ag 10µM
O=C(CNC(c1ccccc1)c1ccccc1)NCc1ccccc1Cl	GLP1R inv ag 10µM
CCC1=Nc2cc(C(=O)NCc3cccnc3)ccc2Sc2ccc(C)cc21	HEK293 tox inconclusive, PTHR1 ag inconclusive, GLP1R inv ag 1.8µM
COC(=O)c1c(SC)nc2ccccc2c1OCc1ccc(C)cc1	GLP1R inv ag inconclusive (no result: GLP-1R agonist)
COc1ccccc1C1(CC(=O)Nc2nccs2)CCOC(C(C)C)C1 (configuration not stated)	none
CCCCSc1nnc2c(n1)OC(c1ccc(C)s1)Nc1ccccc1-2 (configuration not stated)	none (no result: GLP-1R agonist)
CC1=C[C@@H](O)CC(C)(C)[C@@H]1/C=C/C(C)=C/C=C/C(C)=C/C=C/C=C(C)/C=C/C=C(C)/C=C/C1=C(C)C[C@H](O)CC1(C)C	none (no result: HEK293 tox, PTHR1 ag, GLP1R inv ag)
Cc1ccc(NC2=Nc3ccccc3N3C2=Nc2c(c(C)nn2-c2ccccc2)C3c2ccc(O)c(O)c2)cc1 (configuration not stated)	GLP1R inv ag 11µM
Cc1cccc(NCc2ccccc2OCc2ccccc2F)c1	GLP1R inv ag 10µM
N#Cc1ccc(N/N=C/c2ccccc2)c([N+](=O)[O-])c1	none
CCOc1cc(/C=C/C(=O)c2ccc3c(c2)OCCO3)ccc1OCC(=O)N(C)C	GLP1R inv ag 13µM
CC(C)(C)c1ccc(C(=O)Nc2cccc(-n3cnnn3)c2)cc1	GLP1R inv ag inconclusive
COC(=O)N/N=C/c1cn(CCCOc2ccccc2)c2ccccc12	GLP1R inv ag 10µM
CCCCn1c(N)c(N(CC(C)C)C(=O)C2CCCN(C(=O)c3ccc(Cl)cc3)C2)c(=O)[nH]c1=O (configuration not stated)	none
CCC(C)c1ccc(OCc2ccc(C(=O)O)o2)cc1 (configuration not stated)	GLP1R inv ag 2µM
COC(=O)c1ccccc1NC(=O)N1CCC(n2c(C)nc3cccnc32)CC1	none (no result: GLP-1R agonist)
Cc1cc(C(=O)CSc2nc(N)cc(=O)[nH]2)c(C)n1CC1CCCO1 (configuration not stated)	none
COc1ccc(CNCCC(c2ccc(OC)cc2)c2ccccc2OC)cc1 (configuration not stated)	HEK293 tox inconclusive, GLP1R inv ag 10µM
Cc1cc(OCC(=O)NCCCN(C)C)cc(C)c1Br	GLP1R inv ag 2.82µM
CCCn1c(SCC(=O)N2CCOCC2)nnc1-c1ccncc1	none
CCc1ccc(NC(=O)c2ccc(F)c(S(=O)(=O)NC3CCCCCC3)c2)cc1	GLP1R inv ag inconclusive (no result: GLP-1R agonist)
S=C1NC[C@H](CC2CCCCC2)N1CC1CCCCC1	HEK293 tox 5.6µM, GLP1R inv ag 4.5µM
COc1ccccc1NC(=O)CN1C(=O)CC(c2ccc(C)c(C)c2)=Nc2ccccc21	GLP1R inv ag 10µM (no result: GLP-1R agonist)
Cc1ccc(C)c(N(CC(=O)Nc2cc(Cl)ccc2Oc2ccccc2)S(C)(=O)=O)c1	GLP1R inv ag 5.01µM
Cc1ccc(S(=O)(=O)N2CCOCC2)cc1C(=O)NCCCN1CCCC1=O	none
O=C(Nc1ccccn1)c1cc2ccccc2o1	none
O=C(NC1CCCC1)C(c1ccc(F)cc1)N(C(=O)Cc1cccs1)c1ccc2c(c1)OCCO2 (configuration not stated)	none
COc1ccc(OC)c(NC(=O)NNC(=O)CCCOc2ccc(Cl)cc2C)c1	GLP1R inv ag 10µM
COc1ccc(CCn2c(C3CCCCC3)nc3c(c(=O)c4ccccc4n3C)c2=O)cc1	HEK293 tox 5µM, GLP1R inv ag inconclusive
Cc1nn(-c2c(Cl)cc(Cl)cc2Cl)c(=O)c2ccccc12	GLP1R inv ag 8.91µM
CCCCC(=O)N(C)c1c(CC)nc2c(OCc3ccccc3C)cccn12	GLP1R inv ag 11µM
